According to PubChem BioAssay AID485317 (Broad Institute, 2010):
Screen size: about 290,000 compounds; about 11,000 (3.8%) were called active.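 The calls were made as follows: active = mean replicate inhibition above about 79%, with every replicate also reaching it (limit read from the data); inconclusive = only one of the two criteria met; inactive = mean below limit and not every replicate reaching it.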 The full list was thinned out, with actives kept by preference.

Target: FAD-linked sulfhydryl oxidase ALR (Homo sapiens) (UniProt P55789)
Experiment: ALR-catalysed DTT oxidation blockers – biochemical, H2O2 detection, HRP-luminol luminescence, single point, primary screen (AID 485317)
Conditions: purified ALR, active compounds read high, concentration not given here

Chain of FAD-linked sulfhydryl oxidase ALR (Homo sapiens) (P55789 whole entry, looked up): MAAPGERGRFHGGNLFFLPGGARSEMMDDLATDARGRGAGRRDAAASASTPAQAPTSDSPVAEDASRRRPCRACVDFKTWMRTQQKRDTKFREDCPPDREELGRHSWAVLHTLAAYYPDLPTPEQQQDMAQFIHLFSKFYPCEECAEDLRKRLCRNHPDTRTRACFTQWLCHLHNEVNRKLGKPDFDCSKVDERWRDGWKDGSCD

| Structure (SMILES) | inhibition |
| --- | --- |
| O=C1CCC/C=C/C[C@@H](CC(=O)N(CCO)Cc2ccccc2)C(=O)NC[C@H](c2ccccc2)O1 | 0.972% (inactive) |
| Cc1ccsc1C(=O)N[C@@H](C)c1nnc2ccccn12 | -3.18% (inactive) |
| CC(C)Oc1ccc(S(=O)(=O)N2CCOCC2)cc1NC(=O)C1CCCC1 | 0.587% (inactive) |
| CC1=NN(c2ccc(Cl)c(C(=O)O)c2)C(=O)/C1=C/c1ccc(-c2ccccc2[N+](=O)[O-])o1 | 71.4% (inactive) |
| O=C(CNC(=O)C1COc2ccccc2O1)N/N=C/c1cc(Br)c(O)c(Br)c1 (configuration not stated) | 66.1% (inactive) |
| Nc1nc(SCC(=O)NNc2c(Cl)cc(Cl)cc2Cl)n[nH]1 | 95.6% (active) |
| COc1cc(/C=N/NC(=O)Cc2ccccc2)cc(OC)c1OC | -4.39% (inactive) |
| COc1ccc2oc(C(=O)OCC(=O)N(CC(C)C)c3c(N)n(Cc4ccccc4)c(=O)[nH]c3=O)c(C)c2c1 | 7.4% (inactive) |
| CC1CCN(c2c(NCc3ccc(C(=O)NCc4ccccc4)cc3)c(=O)c2=O)CC1 | 6.63% (inactive) |
| COc1cccc(NC(=O)C(Sc2nc3ccccc3c(=O)n2CC(C)C)c2ccccc2)c1 (configuration not stated) | -3.45% (inactive) |
| Cc1ccc(S(=O)(=O)N2[C@@H](c3cccc4ccccc34)C(C(=O)O)=C[C@H]2C(C)(C)C)cc1 | 9.1% (inactive) |
| c1ccc2cc(CCCc3cc4ccccc4cn3)ncc2c1 | 2.21% (inactive) |
| CCc1ccccc1OCC(=O)Nc1ccc(C)c(S(=O)(=O)N2CCCCCC2)c1 | -0.917% (inactive) |
| COc1cc(/C=N/O)cc(Br)c1OCc1cccc(Cl)c1 | -0.717% (inactive) |
| COc1ccc(NC2CCCN(C(=O)c3ccncc3)C2)cc1 (configuration not stated) | 95.8% (active) |
| CC1(C)CC(=O)c2ccc(O)cc2O1 | 0.168% (inactive) |
| Cc1ccc(NC(=O)C/C(N)=N/O)cc1Cl | -7.95% (inactive) |
| COc1cccc(NC(=S)NCc2ccccn2)c1 | -3.74% (inactive) |
| Cc1c(C(=O)Nc2cccc(S(=O)(=O)N3CCOCC3)c2)oc2ccccc12 | -6.82% (inactive) |

| Structure (SMILES) | inhibition |
| --- | --- |
| c1ccc(-c2nnc(SCc3nc4ccccc4[nH]3)o2)cc1 | -5.4% (inactive) |
| Cc1ccc(NC(=O)COC(=O)C2CC2)cc1S(=O)(=O)N1CCOCC1 | 3.43% (inactive) |
| Cc1ccc(OCc2n[nH]c(=S)n2-c2ccccc2)cc1 | 65.2% (inactive) |
| C=CCn1c(SCC(=O)NCCCO)nc2sc3c(c2c1=O)CCC3 | -4.11% (inactive) |
| CCCc1cc(=O)[nH]c(SCC(=O)Nc2ccc(S(=O)(=O)N3CCCC3)cc2)n1 | -1.58% (inactive) |
| Cc1cc(N/N=C\c2ccc(Br)cc2)nc(-n2nc(C)cc2C)n1 | -2.32% (inactive) |
| CN1c2ccc(C=O)c3c(C=O)ccc(c23)N(C)C1(C)C | 99.2% (active) |
| O=C(c1cc(-c2ccc(O)cc2)on1)N1CCOCC1 | 99% (active) |
| COC(=O)C1=C(C)N(c2ccc(Br)cc2)C(=O)/C1=C\c1ccco1 | 3.31% (inactive) |
| CCN1C(=O)[C@H]2[C@@H](c3ccc(-c4ccc(OC)cc4)cc3)N[C@@](Cc3ccccc3)(C(=O)OC)[C@H]2C1=O | 3.62% (inactive) |
| COC(=O)CSc1nc(C)c2ccc(OC)cc2n1 | -12.7% (inactive) |
| O=C1N=C(N2CCCC2)S/C1=C\c1cccc(Br)c1 | 8.82% (inactive) |
| CCN(C(=O)CSc1nc2ccccc2n1CC)C1CCS(=O)(=O)C1 (configuration not stated) | 9.23% (inactive) |
| COc1cccc2c(N/N=C/c3ccco3)cc(C)nc12 | 91.2% (active) |
| O=C(CCN1C(=O)C2CCCCC2C1=O)Nc1ccc(OC(F)F)cc1 (configuration not stated) | -7.6% (inactive) |
| CCCc1nnc(NC(=O)CN2C(=O)c3ccccc3S2(=O)=O)s1 | 1.19% (inactive) |
| O=C(C1CC1)N1CCN=C1SCc1ccc(Cl)cc1 | 98.3% (active) |
| CC(=NCc1ccco1)C1=C(O)c2ccccc2C1=O | 2.24% (inactive) |
| CCCN(CC1CC1)C(=O)COC(=O)c1ccc(C)cc1O | 5.02% (inactive) |

| Structure (SMILES) | inhibition |
| --- | --- |
| COC(=O)c1ccccc1NC(=O)c1ccccc1NS(C)(=O)=O | 4.54% (inactive) |
| O=C(CNCCC1=CCCCC1)Nc1ccccc1N1CCCCCC1 | 19.2% (inactive) |
| O=C(N/C(=C\c1ccc(O)cc1)C(=O)N1CCCCC1)c1ccccc1 | 99% (active) |
| CC(C)(C)NC(=O)CSC(=Nc1ccccc1F)NC#N | 98.7% (active) |
| O=C(/C=C/c1ccc(Cl)cc1Cl)NCc1ccco1 | -6.98% (inactive) |
| Cn1ccnc1SCC(=O)Nc1ccc2c(c1)OCCO2 | 47.8% (inactive) |
| Cc1ccccc1N1CC(C(=O)Nc2ccc3c(c2)OCO3)CC1=O (configuration not stated) | -35.2% (inactive) |
| S=C(NCCc1ccccc1)Nc1ccccc1 | 12.6% (inactive) |
| CC(=O)Nc1ccc(C(=O)NNC(=O)CCCCC(=O)NNC(=O)c2ccc(NC(C)=O)cc2)cc1 | -0.231% (inactive) |
| CN(C)CCn1c2c(c(SCC(=O)NCc3ccccc3)nc1=O)CCC2 | -45.9% (inactive) |
| COc1ccc(S(=O)(=O)N(C)C[C@@H]2Oc3ccc(NC(=O)Nc4c(C)noc4C)cc3C(=O)N([C@H](C)CO)C[C@@H]2C)cc1 | -1.21% (inactive) |
| NC(=O)C1CCN(C(=O)c2ccc3c(=O)n(Cc4cccc(Br)c4)c(=S)[nH]c3c2)CC1 | 1.47% (inactive) |
| Cc1ccccc1-c1n[nH]c(=S)n1C | 93.4% (active) |
| O=C1OC[C@@H]2CCCN2C(=O)[C@H](CC(=O)N(CCO)Cc2ccccc2)C/C=C\CC[C@@H]1Cc1ccc(F)cc1 | -10.6% (inactive) |
| COCCNC(=O)CN1C(=O)CSc2ncccc21 | 95.3% (active) |
| Cn1cc(CCC(=O)N2CCCC(C(=O)c3ccc(C(C)(C)C)cc3)C2)cn1 (configuration not stated) | -21% (inactive) |
| CCOC(=O)[C@H]1[C@H]2COc3cc(OC)ccc3[C@@H]2N2C(=O)CN(Cc3ccc(Cl)cc3)C(=O)[C@@]12C | -2.14% (inactive) |
| CCOc1ncccc1C(=O)OCC(=O)N1c2ccccc2CC1C (configuration not stated) | 2.2% (inactive) |
| COc1ccc(-c2nc(CS(=O)CC(=O)N3CCc4ccccc4C3)c(C)o2)cc1 (configuration not stated) | 99% (active) |
